Shown are actives, neighbours in structure and some others; about 0.37% of the full set was active somewhere.
TRPV1 PAM = HTS Assay for Compounds that Act as Potentiators of the Vanilloid Receptor 1; potentiation, % at 8.33 µM; Transient receptor potential cation channel subfamily V member 1 (Homo sapiens), Q8NER1; 0.02% of 320,000 active; AID 540277, 2011; TRPV1-expressing cells, Fluo-8 calcium influx, capsaicin EC20 potentiation; in the data active means potentiation above about 80%; inconclusive means between about 30% and that limit
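Cells expressing TRPV1 were dye-loaded with Fluo-8 and read kinetically: 10 s baseline, 3 min after compound (agonist portion), then 2 min after EC20 capsaicin (allosteric enhancer portion). Calcium-bound dye fluorescence at 480/520 nm.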
TRPV1 agonist = HTS Assay for Compounds that Act as Agonists of the Vanilloid Receptor 1. TRPV1-expressing cells, Fluo-8 calcium influx, agonist mode. activation, % at 8.33 µM. Transient receptor potential cation channel subfamily V member 1 (Homo sapiens), Q8NER1. 0.19% of 320,000 active. AID 540275, 2011; in the data active means activation above about 80%; inconclusive means between about 30% and that limit
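Fluo-8 calcium influx in TRPV1-expressing cells, kinetic read (ex 480/em 520 nm). Compound added and read 3 min for agonist activity, followed by capsaicin at EC20 final and 2 min further read for enhancement.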
ASM inhibitor = Inhibitors of Secretory Acid Sphingomyelinase (S-ASM): qHTS; 0.006% of 340,000 active; Potency, µM (doses to about 57.5 µM), actives largely listed as inhibitors; placental ASM, HMU-PC fluorogenic substrate, 60 min; AID 504937, 2011; Sphingomyelin phosphodiesterase (Homo sapiens), P17405
Target sequence (P17405 47-631 limits assumed): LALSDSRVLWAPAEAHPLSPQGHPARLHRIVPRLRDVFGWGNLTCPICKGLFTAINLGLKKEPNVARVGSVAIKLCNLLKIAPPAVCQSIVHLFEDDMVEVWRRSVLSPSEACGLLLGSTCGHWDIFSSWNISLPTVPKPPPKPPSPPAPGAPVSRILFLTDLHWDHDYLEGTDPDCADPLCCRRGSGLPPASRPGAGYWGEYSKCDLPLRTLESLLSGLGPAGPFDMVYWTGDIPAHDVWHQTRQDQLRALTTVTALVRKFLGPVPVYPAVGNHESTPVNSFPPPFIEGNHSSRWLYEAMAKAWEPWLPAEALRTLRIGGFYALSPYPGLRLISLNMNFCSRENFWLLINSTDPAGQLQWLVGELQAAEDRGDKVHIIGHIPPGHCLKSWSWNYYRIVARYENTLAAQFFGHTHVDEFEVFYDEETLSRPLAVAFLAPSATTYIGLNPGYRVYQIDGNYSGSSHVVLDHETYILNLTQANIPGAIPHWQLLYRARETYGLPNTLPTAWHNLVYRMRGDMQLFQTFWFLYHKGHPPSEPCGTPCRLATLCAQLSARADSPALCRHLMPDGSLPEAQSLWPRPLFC
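qHTS format. ASM enzyme prepared from human placenta hydrolyses the fluorogenic substrate HMU-PC0 (9 uM final) over 60 min at 37 °C after a 10 min compound preincubation.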
A-T KAP1 phos = qHTS Assay for Identifying a Potential Treatment of Ataxia-Telangiectasia; Potency, µM (titrated, usually from 57.5 µM), usual class: activators; 0.19% of 320,000 active; AID 485349, 2010; F2112 A-T fibroblasts, KAP-1 phosphorylation AlphaLISA; neocarzinostatin DNA damage 30 min before lysis; further: nearly all actives have a fitted effect of over 45% in size
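ATM-like activity read as KAP-1 phosphorylation via AlphaLISA donor/acceptor antibody pairs after lysis and 6 hr at 25C. Cells were ATM-null patient fibroblasts (F2112, hTERT), dosed 60 min, then exposed to the DSB inducer NCS for 30 min.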
TSG101-PTAP inh = qHTS Assay for Iinhibitors of HIV-1 Budding by Blocking the Interaction of PTAP/TSG101. 340,000 tested, under 10 active. Fluorescence polarization, FITC-PTAP peptide / Tsg101 binding. Tumor susceptibility gene 101 protein (Homo sapiens), Q99816. Potency, µM (series often up to 115 µM), most hits filed as inhibitors; active means well fitted inhibition curve with a large enough effect in the main read-out, with a control signal flat, not every such curve was filed as active; inconclusive means small, poorly fitted or top-dose-only effect, or effect the other way, or a change in a side signal; inactive means no such curve, though single readings can be large or run the other way
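Tsg101 binding domain (10 uM final) was mixed with compound and a FITC-labeled PTAP peptide (50 nM final) in HEPES pH 7.5 buffer with NaCl, Tween 20, EDTA and TCEP; fluorescence polarization was read after 20 min at r.t.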
Numbers stand for hits; – = inactive; ? = inconclusive; · = no result shown; [ ] = dose if it differs, or a comment. Unless noted, the call rests on the fitted dose curve; in most records, active means well fitted curve in the direction sought with a large enough effect; inconclusive means small, poorly fitted or top-dose-only effect, or another doubt; inactive means no such curve, though single readings can be large; an effect the other way counts as inactive or inconclusive.

SMILES	TRPV1 PAM	TRPV1 agonist	ASM inhibitor	A-T KAP1 phos	TSG101-PTAP inh
COc1cccc(/C=C/C(=O)Nc2cccc(C(C)=O)c2)c1OC	–	90.1	–	–	–
Cc1ccc(NC(=O)c2ccc(S(=O)(=O)N3CCCC3)cc2)cc1	·	·	–	·	–
CN(c1ccccc1)S(=O)(=O)c1cccc(NC(=O)Cn2cnc3ccccc3c2=O)c1	81.8	–	–	–	–
CC(=O)Nc1cccc(C(=O)/C=C/c2ccc(F)cc2)c1	–	–	–	?	–
CCCn1nc(NC(=O)CC(C)C)c2cc3cccc(C)c3nc21	–	?	–	–	–
Cc1nc2cc(-c3cccc(F)c3)nn2c(N2CCN(C(=O)c3ccco3)CC2)c1C	–	81.2	–	–	–
COc1cc2[nH]c(C(=O)Nc3ccc(F)cc3)cc2c(OC)c1OC	–	86	·	–	·
CC(=O)/C=C/c1ccccc1Oc1c(F)c(F)nc(F)c1F	–	–	–	32µM	–
O=C(Nc1ccc(C2SCCS2)cc1)c1ccccc1	–	86	–	–	–
CCCN1CN(c2ccccc2)C(=S)N(c2ccccc2)C1	–	–	–	1.12µM	–
CCCCn1nc(NC(=O)c2cccs2)c2cc3cc(OC)ccc3nc21	–	?	–	28.2µM	–
C=CCOc1ccc(/C=C2\SC(N3CCCCC3)=NC2=O)cc1	–	81.6	–	–	–
C=CCn1c2ccccc2c(=O)c2cc(C#CC[C@@H](C)O)ccc21	–	–	–	20µM	–
COC(=O)c1ccc(NC(=O)Cc2ccc(F)cc2)cc1	–	–	–	–	–
O=C(NCCc1c[nH]c2ccccc12)c1ccccc1	–	–	–	–	–
CN(C)c1cc(Nc2ccc(O)cc2)c([N+](=O)[O-])c2nonc12	–	–	–	7.08µM	–
CCOC(=O)[C@H]1[C@H]2COc3ccc(C)cc3[C@@H]2N2C(=O)c3cc(F)c(F)cc3NC(=O)[C@@]12C	–	80.8	–	–	–
CC(C)(C)c1csc(NNC(=O)c2ccc(Br)cc2)n1	–	80.4	–	–	–
COc1ccccc1-n1cc(C(=O)NCC(=O)N2CCN(c3ccccn3)CC2)c2ccccc2c1=O	–	–	–	22.4µM	–
C=CCNC(=S)N1CCN(c2ncc(C(F)(F)F)cc2Cl)CC1	–	?	–	–	–
O=C(Nc1ccc(Cl)cc1Cl)c1csc(-c2cccnc2)n1	·	·	–	39.8µM	–
O=C(N/N=C/C=C\c1ccccc1)c1cnccn1	–	–	–	–	–
CCCOc1ccc(-c2nnn(CC(=O)N3CCCC(C)C3)n2)cc1 (stereo not drawn)	–	–	–	39.8µM	–
CCOC(=O)c1cc(-c2ccc(N3CCOCC3)cc2)nn1-c1ccc(F)cc1F	–	–	28.2µM	–	–
c1ccc2c(N3CCOCC3)nc(N3CCOCC3)nc2c1	–	–	–	·	–
SMILES	TRPV1 PAM	TRPV1 agonist	ASM inhibitor	A-T KAP1 phos	TSG101-PTAP inh
CNc1oc(/C=C/c2cc(OC)c(OC)c(OC)c2)nc1C#N	–	–	·	·	·
CC(=O)NCCCc1nc2ccccc2n1Cc1cc(C)ccc1C	–	89.0	–	–	–
Cc1nc(C(=O)NCCC(C)C)sc1C1(C)CC(c2ccccc2)=NO1 (stereo not drawn)	–	–	–	39.8µM	–
CC(C)(C)[C@H](NC(=O)c1ccc(N)c(Cl)c1)C(=O)N1CCC[C@H]1C(=O)N[C@H](C#N)Cc1nn[nH]n1	·	·	·	–	·
Cc1cc2c(c(=O)n1Cc1ccccc1)C1O[C@](c3ccsc3)(Cc3cc(C#N)ccc31)O2	–	–	·	–[11.5 µM]	·
CSc1ncccc1C(=O)Nc1ccc2c(c1)OCCO2	·	·	–	28µM	–
CC(=O)O[C@H]1C(=O)[C@@]2(C)[C@H]([C@H](OC(=O)c3ccccc3)[C@]3(O)C[C@H](OC(=O)[C@H](O)[C@@H](NC(=O)c4ccccc4)c4ccccc4)C(C)=C1C3(C)C)[C@]1(OC(C)=O)CO[C@@H]1C[C@@H]2O	–	–	–	–	–
COc1ccc(C(=O)C(CN2CCOCC2)c2ccccc2)cc1 (stereo not drawn)	–	–	–	·	–
c1coc(-c2ccc3ncnc(NCc4cccs4)c3c2)c1	·	·	·	–	·
COc1ccc(CCNC(=O)Cn2nc(C)c3c(C)n(-c4ccc(C)cc4)nc3c2=O)c(OC)c1	–	–	·	–	·
CC(NC(=O)COC(=O)c1ccco1)C12CC3CC(CC(C3)C1)C2 (stereo not drawn)	–	–	·	·	·
O=C(Nc1ccc(NC(=O)c2ccc(Cl)c(S(=O)(=O)N3CCOCC3)c2)cc1)c1ccccc1	–	–	–	–	–
COc1cc(NC(=O)Nc2cccc(C(C)=O)c2)cc(OC)c1OC	–	81.6	–	–	–
CCCCCCCn1ccc(=N)cc1	–	–	–	–	–
CC1=NN(c2ccc(C)c(C)c2)C(=O)/C1=C\C=C\c1ccc([N+](=O)[O-])o1	–	–	–	32µM	–
c1ccc2c(c1)Oc1cccc3cccc-2c13	?	–	–	10µM	–
CC(NC(C)c1ccccc1Cl)C(=O)Nc1cccc(S(=O)(=O)N2CCCCC2)c1 (stereo not drawn)	–	–	–	–	–
Cc1csc(NC(=O)c2cc3c(s2)CCCC3)n1	–	–	–	?	–
Cc1ccc(S(=O)(=O)N2CCOCC2)cc1C(=O)Nc1ccc2c(c1)CCC2	–	83	–	–	–
CCCn1c(N2CCN(C(=O)Nc3ccc(Cl)cc3)CC2)nc2ccccc21	–	81	–	–	–
Cc1cc2[nH]c(=O)c(=O)[nH]c2cc1S(=O)(=O)N1CCN(c2cccc(Cl)c2)CC1	–	–	20µM	–	–
Cn1cc(C(=O)N/N=C/c2ccc3c(c2)OCO3)c2ccccc21	–	?	–	22.4µM	–
CC(=O)Nc1cccc(C(=O)/C=C/c2ccc(/C=C/C(=O)c3cccc(NC(C)=O)c3)cc2)c1	–	–	·	–	·
O=C(N/C=C/c1ccccc1)c1ccccc1	–	83.1	–	–	·
CC(=O)c1cccc(OC(=O)Oc2cccc(C(C)=O)c2)c1	·	·	–	·	–
Cc1nn(-c2ccccc2)nc1C(=O)Nc1ccc2[nH]ncc2c1	–	91	–	–	–
COc1cc2c(cc1OC)C1O[C@](CCCCN3C(=O)c4ccccc4C3=O)(C2)OC2=C1C(=O)CC(C)(C)C2	–	?	·	–[11.5 µM]	·
Cc1ccc(S(=O)(=O)NNC(=O)Nc2cccc(C)c2C)c(C)c1	–	–	–	–	–
COc1ccc2c(c1)C(C)CC(C)(C)N2C(=O)CSc1ncn[nH]1 (stereo not drawn)	·	·	–	20µM	–
CCc1ccc(/C=C2/SC(N3CCOCC3)=NC2=O)cc1	–	84.8	–	–	–
